Compound activity as filed in PubChem BioAssay.
NR2F2 inh: NR2F2 transcriptional activity inhibitors, primary screen, cell-based, luciferase reporter, HEK293T, luminescence; COUP transcription factor 2 (Homo sapiens), P24468; HEK293T NGFI-A luciferase reporter; inhibition, % at 8.6 µM; hit rate 0.7% among 370,000;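 active = inhibition above a per-plate cutoff, mean inhibition of test wells between control levels plus 3 SD, cut at about 38% in these data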;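 note: cells cotransfected with COUP-TFII expression vector driving the NGFI-A reporter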
Target sequence (P24468 whole entry, looked up): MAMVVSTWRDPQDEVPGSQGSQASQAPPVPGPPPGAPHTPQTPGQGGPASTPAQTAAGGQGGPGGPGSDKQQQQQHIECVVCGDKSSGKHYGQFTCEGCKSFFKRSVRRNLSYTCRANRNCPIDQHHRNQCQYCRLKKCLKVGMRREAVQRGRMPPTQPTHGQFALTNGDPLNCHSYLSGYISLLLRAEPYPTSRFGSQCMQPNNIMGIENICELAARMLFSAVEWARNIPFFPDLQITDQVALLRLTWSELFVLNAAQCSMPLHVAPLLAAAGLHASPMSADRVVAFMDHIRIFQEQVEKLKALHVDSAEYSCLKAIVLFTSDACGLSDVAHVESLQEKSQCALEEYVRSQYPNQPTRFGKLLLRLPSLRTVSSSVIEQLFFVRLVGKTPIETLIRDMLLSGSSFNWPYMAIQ
SRC2 inh: inhibition of GAL4-SRC2 driven luciferase reporter, primary screen, SRC2 inhibitor project, cell-based, luminescence. Nuclear receptor coactivator 2 (Homo sapiens), Q15596. HEK293 GAL4-SRC2 luciferase reporter. inhibition, % at 9 µM. hit rate 0.17% among 370,000;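 active = inhibition above the mean inhibition of all tested compounds plus 3 SD, set per campaign, cut at about 52% in these data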
NR5A2 inv ag: LRH-1 (NR5A2) inverse agonists, primary screen, cell-based, luminescence, HEK293T, StAR-luciferase reporter. Nuclear receptor subfamily 5 group A member 2 (Homo sapiens), O00482. LRH-1 transfected, 24 h. inhibition, % at 3.6 µM. hit rate 0.13% among 360,000. AID 602396, 2012;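 active = inhibition above the mean inhibition of all tested compounds plus 3 SD, cut at about 73% in these data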
Efflux pump inh: inhibitors of Candida efflux pumps in yeast, primary screen, S. cerevisiae, Nile Red, multiplex; S. cerevisiae Candida pump triplex; inhibition, % at 10 µM; hit rate 0.44% among 330,000; AID 485275, 2010;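 active = plate passing quality check with inhibition over a set limit, or well fluorescence over plate mean plus 4 SD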;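 note: Nile Red retained in pooled yeast measured as flow cytometry median fluorescence; higher means more Nile Red kept so more efflux inhibition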
SRC3 inh: SRC3 coactivator transcriptional activity inhibitors, primary screen, cell-based, luminescence; Nuclear receptor coactivator 3 (Homo sapiens), Q9Y6Q9; HEK293 GAL4-SRC3 luciferase reporter; inhibition, % at 3.6 µM; hit rate 0.17% among 360,000; AID 588352, 2011;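 active = inhibition above a per-campaign cutoff, the mean of all compounds plus 3 SD, cut at about 60% in these data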;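 note: higher means less SRC3-driven luciferase light from the GAL4 reporter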
SRC1 inh: SRC1 coactivator transcriptional activity inhibitors, primary screen, cell-based, luminescence; AID 588354, 2011; inhibition, % at 3.6 µM; HEK293 GAL4-SRC1 luciferase reporter; Nuclear receptor coactivator 1 (Homo sapiens), Q15788; hit rate 0.12% among 360,000;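 active = inhibition above the campaign mean plus 3 SD, with each screening campaign given its own cutoff, cut at about 60% in these data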
Gal4-VP16 ctr: Gal4-VP16 luciferase reporter inhibitors, counter-screen for COUP-TFII antagonist project, cell-based, luminescence, HEK293; shares compounds with NR2F2 inh; inhibition, % at 8.5 µM; hit rate 25% among 2,500; in the data active = inhibition above about 13%
COUP-TFII conf: NR2F2 transcriptional activity inhibitors, confirmation, cell-based, luciferase reporter, HEK293, triplicate; shares compounds with NR2F2 inh; HEK293 NGFI-A luciferase reporter, luminescence; inhibition, % at 8.5 µM; hit rate 45% among 2,500;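 active = mean inhibition over three repeats above a set limit taken from the earlier primary screen, cut at about 38% in these data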
Numbers stand for hits; – = inactive; · = no result shown. This is a sample that favours compounds with a hit; in the whole collection about 1.2% have one here.

SMILES	NR2F2 inh	SRC2 inh	NR5A2 inv ag	Efflux pump inh	SRC3 inh	SRC1 inh	Gal4-VP16 ctr	COUP-TFII conf
CCCN(CCC)c1nc(-c2ccccn2)nc2ccccc12	57.4	–	–	–	64.1	–	–	–
Cc1ccc2oc(/N=C(\N)NC(=O)C3CC3)nc2c1	–	–	–	–	–	–	·	·
COc1ccc(NS(=O)(=O)c2ccc(N3CCOCC3)c(N)c2)cc1	48	–	–	–	–	–	–	–
COc1ccc(-c2nc3ncccc3o2)cc1NC(=O)c1ccco1	–	–	–	–	–	–	·	·
O=C(c1cc(COc2ccc3ncccc3c2)on1)N1CCC(O)CC1	–	–	–	–	–	–	·	·
Cc1ccc(NC(=O)C(=O)NCCCN2CCOCC2)c(C)c1	–	–	–	–	–	–	·	·
Cc1ccccc1N(C(=O)c1csnn1)C(C(=O)NC(C)(C)C)c1ccncc1 (centres undefined)	–	–	–	–	–	–	·	·
CCOc1ccc(S(=O)(=O)NCc2ccccn2)cc1	–	–	–	–	–	–	·	·
CN(C)c1ccc(C(=O)n2nnc3ccccc32)cc1	–	–	–	–	–	–	·	·
C/C(=N\Nc1nc(-c2ccccn2)nc2ccccc12)c1ccc(F)cc1	·	·	–	–	–	–	·	·
COc1cccc(CNc2nc(NCC3CC3)nc3ccsc23)c1	43.1	–	–	·	–	–	–	–
Cc1ccc(NC2=C(N3CCCCC3)C(=O)c3ccccc3C2=O)cc1	–	–	–	–	–	–	·	·
Cc1ccc(-n2c(-c3ccccc3)c[n+]3c2CCc2ccccc2-3)c(C)c1	64	–	–	–	71	–	17	57
CCOC(=O)N1CCN(C(=O)c2cc(COc3ccc4ncccc4c3)on2)CC1	58	–	–	–	–	–	–	46
CN(c1ccc(C(=O)Nc2ccc(S(=O)(=O)N3CCCC3)cc2)cc1)S(C)(=O)=O	47	–	–	–	–	–	–	–
COc1cccc(CNc2nc(NCC3CC3)nc3ccsc23)c1OC	58.5	–	–	·	–	–	–	–
COc1ccc(NC(=O)N2CCN(c3nc(-c4cccc(OC)c4)cs3)CC2)cc1	40	–	–	–	–	–	–	–
COC(=O)c1cc(N/C(N)=N/c2nc(C)cc(C)n2)cc(C(=O)OC)c1	42	–	–	·	–	–	–	–
CCCCc1ccc(N/C(N)=N/c2nc(C)cc(C)n2)cc1	49	–	–	–	–	–	29	56
Cc1nc(NC(=O)C(C)(C)C)sc1-c1nc(N)sc1-n1cc(-c2ccccc2)nn1	–	–	–	·	·	·	·	·
Cc1nc(C)n(CC(O)COc2ccc3ccccc3c2)n1 (centres undefined)	–	–	–	–	–	–	·	·
O=[n+]1c2c(n([O-])c3cc(Cl)ccc31)CCCC2	–	–	–	–	–	–	·	·
N#Cc1c(-c2ccncc2)c2c([nH]c1=S)CCCC2	–	–	–	–	–	–	·	·
Cc1cc(NC(=O)CCOc2ccccc2)no1	–	–	–	–	–	–	·	·
COc1ccc(C(=O)NCc2cccnc2)cc1OC	–	–	–	–	–	–	·	·
SMILES	NR2F2 inh	SRC2 inh	NR5A2 inv ag	Efflux pump inh	SRC3 inh	SRC1 inh	Gal4-VP16 ctr	COUP-TFII conf
Cc1ccoc1C(=O)Nc1ccc(CC(=O)O)cc1	76.2	83.3	–	–	–	–	69.8	65.7
Cc1ccc(C(c2c(C)[nH][nH]c2=O)c2c(C)[nH][nH]c2=O)cc1[N+](=O)[O-]	–	–	–	–	–	–	·	·
CC(C)c1ccc(CNc2nc(NCC3CC3)nc3ccsc23)cc1	–	–	–	·	–	–	·	·
Cc1c(/C(O)=C2/C(=O)C(=O)N(CCN3CCOCC3)C2c2ccccn2)cnn1-c1ccccc1 (centres undefined)	99.8	79.7	82.7	–	85.1	83.6	30.9	39.3
O=C(Nc1ccc(S(=O)(=O)Nc2ccc(F)cc2)cc1)c1ccc(CN2CCOCC2)cc1	73	–	–	–	–	–	–	62
COc1ccc(CN2CCN(C(C)C(=O)N3CCc4ccccc43)CC2)cc1OC (centres undefined)	–	–	–	–	–	–	·	·
CCSc1n[nH]c(=S)s1	–	–	–	–	–	–	·	·
CCOc1cc(S(=O)(=O)NCc2ccncc2)ccc1Cl	74.5	–	–	–	–	–	–	63.0
CCC(O)C1CCN(C(=O)c2cc(COc3ccc4ncccc4c3)on2)CC1 (centres undefined)	72	–	–	–	–	–	–	63
N#Cc1nc(N2CCCC2)nc(N2CCCC2)n1	46.8	–	–	–	–	–	–	–
COc1ccc(OCc2cc(C(=O)NC(C)Cc3cccnc3)no2)c(Cl)c1 (centres undefined)	–	–	–	–	–	–	·	·
CN(c1ncnc(N)c1[N+](=O)[O-])C1CCS(=O)(=O)C1 (centres undefined)	–	–	–	–	–	–	·	·
Cc1ccc(S(=O)(=O)N2CCN(C(=O)c3cc4c(C)nn(-c5ccccc5C)c4s3)CC2)cc1	45.7	–	–	–	–	–	–	–
Cc1ccc(NC(=O)c2cc(NC(=O)CCC(=O)O)ccc2N2CCCCC2)cc1	–	–	–	–	–	–	·	·
O=C(Nc1ccc2c(c1)COC2=O)c1ccc(Cl)c(Cl)c1	–	–	–	–	–	–	·	·
Oc1ccccc1C=NC1=NN(c2cccc(C(F)(F)F)c2)CC1	–	–	–	–	–	–	·	·
Nc1nonc1-n1nnc(C(=O)N/N=C/C=C/c2ccccc2)c1CSC1=NCCS1	–	–	–	–	–	–	·	·
CCC(CO)Oc1cc(NCc2ccccc2O)c2ncn(C(C)C)c2c1 (centres undefined)	43	–	–	–	–	–	–	40
CCc1ccc(CN(C)C(=O)c2cc(COc3cccc4cnccc34)on2)cc1	66.4	–	–	–	–	–	–	57.5
O=C(Nc1sc2c(c1C(=O)O)CCCC2)c1ccc(F)cc1	–	–	–	–	–	–	·	·
CN(CC(=O)Nc1cc(S(=O)(=O)N2CCCC2)ccc1Cl)Cc1cccs1	–	–	–	–	–	–	·	·
CN(Cc1cccc2cnccc12)C(=O)c1cc(COc2ccc(F)cc2F)on1	45.0	–	–	·	–	–	–	–
N=c1ccn(CC(=O)c2ccc(-c3ccccc3)cc2)cc1	58	–	–	–	73	–	–	54
COCCC1CCCCN1C(=O)c1cc(COc2ccc(C)nc2)on1 (centres undefined)	–	–	–	–	–	–	·	·
